# In PMC11062922 (Nature Chemical Biology, 2023):
# Like-named read-outs stand apart in the source and are kept apart here.
# Legend:
# Parameters in all cases: species or system human, MV4-11 + K-562 + COLO205 + SK-N-BE2 + OVCAR-8
# ACVR2B = settings: read-out: apparent Kd, n = 1
# TGFBR2 = settings: read-out: apparent Kd; compound concentrations: 100 nM and 1000 nM (sheet 'Samples'), CATDS: 0.37560252723777299; n = 1
# BUB1 = settings: read-out: apparent Kd, compound concentrations: 100 nM and 1000 nM (sheet 'Samples'), n = 1
# MAP4K5 = settings: read-out: apparent Kd, n = 1
# PRKD3 = settings: read-out: apparent Kd, compound concentrations: 100 nM and 1000 nM (sheet 'Samples'), n = 1
# TAOK1 = settings: read-out: apparent Kd, n = 1
# NLK = settings: read-out: apparent Kd, compound concentrations: 100 nM and 1000 nM (sheet 'Samples'), n = 1
# DJA1 = test system: T1, DJA1; settings: read-out: apparent Kd, compound concentrations: 100 nM and 1000 nM (sheet 'Samples'), n = 1
# T1 construct: gene DNAJA1
# CSNK1A1 = settings: read-out: apparent Kd, n = 1
# EPHA2 = settings: read-out: apparent Kd, n = 1
# EPHA4 = settings: read-out: apparent Kd, n = 1
# EPHB2 = settings: read-out: apparent Kd, n = 1
# EPHB4 = settings: read-out: apparent Kd, n = 1
# MAPKAPK2 = settings: read-out: apparent Kd, n = 1
# PDGFRB = settings: read-out: apparent Kd; compound concentrations: 100 nM and 1000 nM (sheet 'Samples'), CATDS: 4.8396986719482699E-2; n = 1
# NQO2 = settings: read-out: apparent Kd; compound concentrations:100 nM and 1000 nM (sheet 'Samples'); n = 1
# MAPK9 = settings: read-out: apparent Kd, n = 1
# MAP2K1 = settings: read-out: apparent Kd, compound concentrations: 100 nM and 1000 nM (sheet 'Samples'), n = 1
# NQO1 = settings: read-out: apparent Kd; compound concentrations:100 nM and 1000 nM (sheet 'Samples'); n = 1
# [1] = compound concentrations:100 nM and 1000 nM (sheet 'Samples')
structure (smiles),measurement,setting,value
NC(=O)c1cccc(Nc2nccc(Nc3cccc4[nH]ncc34)n2)c1 [GW782612X],potency estimated from few doses,"ACVR2B; compound concentrations: 100 nM and 1000 nM (sheet 'Samples'), CATDS: 0.173302967359416",0.0524 µM
same,potency estimated from few doses,TGFBR2,0.017 µM
CC(C)c1nc(-c2cccc(NS(=O)(=O)c3ccccc3)c2)c(-c2ccnc(Nc3ccc4c(c3)CN(C)CC4)n2)s1 [GSK1649598A],potency estimated from few doses,BUB1; CATDS: 1.7014993428197001E-2,0.579 µM
same,potency estimated from few doses,"MAP4K5; compound concentrations: 100 nM and 1000 nM (sheet 'Samples'), CATDS: 1.3446008257637299E-2",1.32 µM
same,potency estimated from few doses,PRKD3; CATDS: 3.0357950556932599E-2,0.152 µM
same,potency estimated from few doses,"TAOK1; compound concentrations: 100 nM and 1000 nM (sheet 'Samples'), CATDS: 1.55271176192178E-2",0.769 µM
Cc1nn(C)c2cc(N(C)c3ccnc(Nc4cccc(S(N)(=O)=O)c4)n3)ccc12.Cl [GW770220A],potency estimated from few doses,NLK; CATDS: 0.27942165636777999,1.03 µM
COc1cc(Nc2nccc(N3CCC(NC(=O)c4cccc(C#N)c4)C3)n2)cc(OC)c1OC (stereo not shown) [GSK1379751A],potency estimated from few doses,DJA1; CATDS: 0.205535073981469,0.817 µM
Cc1cccc(-c2cc(-c3c[nH]nc3-c3ccccn3)ccn2)c1 [GW679395X],potency estimated from few doses,ACVR2B; [1],1.66 µM
same,potency estimated from few doses,CSNK1A1; [1],1.81 µM
Cc1cccc(Nc2nc(NCCN)ncc2C(N)=O)c1 [GSK1292139B],potency estimated from few doses,PRKD3; CATDS: 6.9928558616796505E-2,1.54 µM
O=C1N=C(NCc2cccs2)SC1Cc1ccc2ncccc2c1 (stereo not shown) [RO4629078-000],potency estimated from few doses,BUB1; CATDS: 7.2203356914043596E-3,1.93 µM
same,potency estimated from few doses,"EPHA2; compound concentrations: 100 nM and 1000 nM (sheet 'Samples'), CATDS: 1.36009605508639E-2",0.342 µM
same,potency estimated from few doses,"EPHA4; compound concentrations: 100 nM and 1000 nM (sheet 'Samples'), CATDS: 1.66325304555619E-2",0.238 µM
same,potency estimated from few doses,"EPHB2; compound concentrations: 100 nM and 1000 nM (sheet 'Samples'), CATDS: 1.9892167159836899E-2",0.178 µM
same,potency estimated from few doses,"EPHB4; compound concentrations: 100 nM and 1000 nM (sheet 'Samples'), CATDS: 2.1087498416613601E-2",0.162 µM
same,potency estimated from few doses,PRKD3; CATDS: 7.3913708056946199E-3,1.75 µM
same,potency estimated from few doses,"TAOK1; compound concentrations: 100 nM and 1000 nM (sheet 'Samples'), CATDS: 7.4050083824812101E-3",1.73 µM
COc1cc(Nc2ccnc3cc(-c4ccncc4)ccc23)cc(OC)c1OC.Cl [GW494610A],potency estimated from few doses,"EPHA2; compound concentrations: 100 nM and 1000 nM (sheet 'Samples'), CATDS: 2.8855283068255098E-2",0.577 µM
same,potency estimated from few doses,"MAP4K5; compound concentrations: 100 nM and 1000 nM (sheet 'Samples'), CATDS: 2.1260288667502202E-2",2.03 µM
same,potency estimated from few doses,"MAPKAPK2; compound concentrations: 100 nM and 1000 nM (sheet 'Samples'), CATDS: 2.2209833673663099E-2",1.62 µM
same,potency estimated from few doses,NLK; CATDS: 5.2882757998729699E-2,0.11 µM
same,potency estimated from few doses,PDGFRB,0.136 µM
O=S(=O)(c1ccc(-c2ccnc3[nH]ccc23)cc1)N1CCCC1 [GSK846226A],potency estimated from few doses,TAOK1; [1],1.69 µM
Cn1cc(-c2cnc(N)c3c(-c4ccc5c(c4)CCN5C(=O)Cc4ccccc4)csc23)cn1 [GSK2593074A],potency estimated from few doses,MAP4K5; [1],0.302 µM
CC(=O)c1c(-c2ccncc2)[nH]c(-c2ccncc2)c1C [GW493036X],potency estimated from few doses,"CSNK1A1; compound concentrations: 100 nM and 1000 nM (sheet 'Samples'), CATDS: 4.1725323261606301E-2",0.874 µM
same,potency estimated from few doses,NQO2,1.11 µM
Cl.Cn1c(=O)c(Cc2ccc(F)cc2F)cc2cnc(NC3CCOCC3)nc21 [RO3308757-001],potency estimated from few doses,EPHA2; [1],1.13 µM
same,potency estimated from few doses,EPHA4; [1],0.743 µM
same,potency estimated from few doses,EPHB2; [1],0.364 µM
same,potency estimated from few doses,EPHB4; [1],0.268 µM
same,potency estimated from few doses,MAPK9; [1],1.03 µM
same,potency estimated from few doses,MAPKAPK2; [1],0.669 µM
COc1ccc(-c2nc3n(c2-c2ccncc2)CCC3)cc1.COc1ccc(-c2nc3n(c2-c2ccncc2)CCC3)cc1.O=S(=O)(O)O.O=S(=O)(O)O [SKF-104493-B2],potency estimated from few doses,MAP2K1; CATDS: 9.8642022165156204E-2,2.4 µM
same,potency estimated from few doses,"MAPKAPK2; compound concentrations: 100 nM and 1000 nM (sheet 'Samples'), CATDS: 0.15746092707453499",0.867 µM
CC(=O)N1CCN(c2ccc(Nc3nccc(-c4sc(C(C)C)nc4-c4cccc(NS(=O)(=O)c5cccc(Cl)c5)c4)n3)cn2)CC1 [GSK1660437A],potency estimated from few doses,BUB1; CATDS: 4.8956093582398198E-2,0.873 µM
same,potency estimated from few doses,DJA1; CATDS: 3.8253703176693299E-2,1.69 µM
same,potency estimated from few doses,PRKD3; CATDS: 4.4377312299456101E-2,1.11 µM
O=S(=O)(CCOCc1ccc(-c2ccc3ncnc(Nc4ccc(OCc5cccc(F)c5)c(Cl)c4)c3c2)o1)c1ccccc1 [GW615311X],potency estimated from few doses,"MAPK9; compound concentrations: 100 nM and 1000 nM (sheet 'Samples'), CATDS: 2.2235644452826799E-2",2.36 µM
Fc1cc(Cl)ccc1Nc1ccnc2cc(-c3ccc(CN4CCOCC4)o3)ccc12 [GW560109X],potency estimated from few doses,"ACVR2B; compound concentrations: 100 nM and 1000 nM (sheet 'Samples'), CATDS: 7.2197051902398501E-2",0.673 µM
Cn1cc(-c2ccc3c(c2)CCN3C(=O)Cc2cc(F)cc(C(F)(F)F)c2)c2c(N)ncnc21 [GSK2635225A],potency estimated from few doses,DJA1; CATDS: 0.15894194998460401,0.902 µM
COc1cc2ncn(-c3cc(OCc4ccncc4)c(C(N)=O)s3)c2cc1OC [GSK336313A],potency estimated from few doses,NQO1,1.23 µM
CC(C)c1nc(-c2cccc(NS(=O)(=O)c3c(F)cccc3F)c2)c(-c2ccnc(Nc3ccc(N4CCOCC4)nc3)n2)s1.Cl [GSK1723980B],potency estimated from few doses,BUB1; CATDS: 3.0141053938719398E-2,0.191 µM
same,potency estimated from few doses,PRKD3; CATDS: 3.3451662470077102E-2,0.156 µM
N#Cc1cnc2cc(-c3cnc(CNCCN4CCOCC4)s3)ccc2c1Nc1ccc(Oc2ccccc2)cc1 [GW664114X],potency estimated from few doses,MAP2K1; CATDS: 5.9486551355906997E-2,0.606 µM
same,potency estimated from few doses,"MAP4K5; compound concentrations: 100 nM and 1000 nM (sheet 'Samples'), CATDS: 0.103025865385486",0.199 µM
CC(=O)N1CCN(c2ccc(Nc3nccc(-c4sc(C(C)C)nc4-c4cccc(NS(=O)(=O)c5ccccc5)c4)n3)cn2)CC1 [GSK1645872A],potency estimated from few doses,BUB1; CATDS: 3.26865073204873E-2,0.604 µM
same,potency estimated from few doses,PRKD3; CATDS: 5.5326802343899903E-2,0.227 µM
COc1cc2ncn(-c3cc(OCc4cccs4)c(C(N)=O)s3)c2cc1OC [GSK312948A],potency estimated from few doses,MAP4K5; [1],0.116 µM
